# Compounds with a hit are over-represented: about 2.5% of the library has one in this group of screens.
# PG9 binder: binders of HIV-1 gp120 antibody PG9, primary screen, biochemical, TR-FRET. HIV-1 gp120 / PG9 antibody interaction. TR-FRET gp120-PG9 antibody binding. inhibition, % at 6.7 µM. 0.43% of 360,000 active; in the data active means inhibition above about 8.5%
# rCAG RNA binder: binders of r(CAG) RNA repeats, primary screen, biochemical, fluorescence; inhibition, % at 3 µM; AID 651821, 2012; r(CAG) RNA repeat, TO-PRO-1 dye displacement fluorescence; 1.3% of 370,000 active;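 active means inhibition above the plate cutoff, the mean of all test compounds on that plate plus 3 SD, cut at about 35% in these data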;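 further: higher means more dye released from RNA so lower well fluorescence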
# Exocytosis inh: LAMP-1 surface exposure blockers, TALL-104 cells – cell-based, flow cytometry, MLPCN library, primary screen; inhibition, % at 10 µM; 0.66% of 360,000 active; TALL-104 LAMP-1 surface exposure; cells stimulated with thapsigargin and PMA;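 active means inhibition above about 55%, limit read from the data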
# ABCB6 inh 2: ABCB6 transporter inhibitors, primary screen, K562-ABCB6 cells, flow cytometry, MLPCN library; AID 602162, 2011; 0.19% of 360,000 active; fluorescence ratio to DMSO, % at 10 µM; ATP-binding cassette sub-family B member 6 (Homo sapiens), Q9NP58; K562-ABCB6 porphyrin accumulation, 1 h; hits give low values;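 active means fluorescence ratio to DMSO below 75%, the collection mean minus 3 SD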;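 further: signal is porphyrin accumulated inside mitochondria; lower ratio means ABCB6 inhibition with less porphyrin fluorescence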
# Target sequence (Q9NP58 whole entry, looked up): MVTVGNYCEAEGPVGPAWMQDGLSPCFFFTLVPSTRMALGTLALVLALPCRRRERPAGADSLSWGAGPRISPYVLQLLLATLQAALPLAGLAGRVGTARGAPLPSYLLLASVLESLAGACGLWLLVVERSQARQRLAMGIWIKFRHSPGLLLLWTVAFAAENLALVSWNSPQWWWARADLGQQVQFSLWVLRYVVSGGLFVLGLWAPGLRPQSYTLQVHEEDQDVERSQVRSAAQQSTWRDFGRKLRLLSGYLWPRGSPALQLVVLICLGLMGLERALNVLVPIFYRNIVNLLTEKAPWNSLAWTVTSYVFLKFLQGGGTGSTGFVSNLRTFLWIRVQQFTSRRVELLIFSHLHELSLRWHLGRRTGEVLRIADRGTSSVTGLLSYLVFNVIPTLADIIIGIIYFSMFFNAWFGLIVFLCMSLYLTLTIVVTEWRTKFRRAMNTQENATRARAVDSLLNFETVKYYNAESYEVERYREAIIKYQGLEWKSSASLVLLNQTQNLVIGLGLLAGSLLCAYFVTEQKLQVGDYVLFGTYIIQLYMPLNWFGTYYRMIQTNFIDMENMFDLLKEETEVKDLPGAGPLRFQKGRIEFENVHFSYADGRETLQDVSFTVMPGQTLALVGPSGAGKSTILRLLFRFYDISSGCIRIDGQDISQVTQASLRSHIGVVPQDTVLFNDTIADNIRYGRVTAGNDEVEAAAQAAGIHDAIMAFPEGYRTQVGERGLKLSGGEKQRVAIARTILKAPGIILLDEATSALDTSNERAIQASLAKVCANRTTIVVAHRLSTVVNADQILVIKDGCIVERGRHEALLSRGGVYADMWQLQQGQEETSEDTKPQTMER
# Hits are given with their value; 0 = inactive; - = not tested or not shown; ! = repeats disagree.
SMILES,PG9 binder,rCAG RNA binder,Exocytosis inh,ABCB6 inh 2
COc1ccc(CN(C)CC2CCCN(CCc3ccccc3C)C2)cc1O (configuration not stated),0,0,0,0
CCOC(=O)c1c(-c2ccc(C)o2)csc1NC(=O)CSc1nnnn1-c1ccccc1,0,0,95,0
COc1ccc(OC)c(NC(=O)C(CC(=O)O)NCc2ccco2)c1 (configuration not stated),0,0,0,0
Cc1cc(-c2csc(NC(=O)c3ccc(C#N)cc3)n2)c(C)n1Cc1ccco1,0,59.4,0,0
Cc1ccc(C(=O)Nc2sc3c(c2C(=O)NCc2ccco2)CCCC3)cc1,0,0,0,0
Nc1ccc(C(=O)Nc2nc3ccccc3s2)cc1,0,0,0,0
CC(C)OC(=O)CN1C(=O)S/C(=C/c2ccc(N3CCCCC3)o2)C1=O,0,0,63,0
COc1cc(NC(=S)NCCCN2CCOCC2)cc(OC)c1,0,0,0,62.0
Cc1[nH]n(-c2ccccc2)c(=O)c1N=Nc1cccc(C(=O)O)c1,0,0,0,0
CC1=C(C#N)c2nc(N)c(C#N)c(C)c2/C1=C\c1ccc(OCC(=O)O)c(Cl)c1,0,47.0,0,0
CCOC(=O)C1=C(COC(=O)c2ccc(Cl)cc2[N+](=O)[O-])NC(=O)NC1C (configuration not stated),0,0,0,0
CCOC(=O)c1c(C)n(C)c2ccc(OCC(O)CN3C(=O)c4ccccc4S3(=O)=O)cc12 (configuration not stated),0,0,0,35
O=[N+]([O-])c1ccc(/C=N/N=C/c2ccc([N+](=O)[O-])o2)o1,0,0,63,0
S=c1[nH]nc(-c2cc(-c3ccccc3)n[nH]2)n1/N=C/C(Br)=C/c1ccccc1,0,0,63.4,0
COc1ccccc1CCC[C@@H](CCS(=O)(=O)C(C)C)CC1CCCCC1,-,0,-,-
Cc1nn(Cc2ccc(F)cc2)c2sc(C(=O)Nc3nccs3)cc12,15.5,0,0,0
CCCCCCn1c(SCC(=O)NC2CCS(=O)(=O)C2)nc2ccccc2c1=O (configuration not stated),0,0,0,0
CN(C)CCCNc1cc(C(C)(C)C)nc2c(-c3ccc(Cl)cc3)cnn12,0,0,65,0
CC(/C=N/N1CCN(c2ccccn2)CC1)=C\c1ccccc1,0,0,75.8,0
CC(C)c1noc2ncc(C(=O)c3cc(Cl)cc(Cl)c3O)cc12,0,47,0,0
CC[n+]1c(/C=C/N(C)c2ccccc2)n(-c2ccccc2)c2ccc(-c3nc4ccccc4s3)cc21,-,-,63.6,0
O=c1[nH]c2cccnc2n1Cc1ccccc1,0,0,0,0
CC[C@@H]1[C@H]2CCCC(=O)N3CC[C@@H](C[C@@H]1Nc1ccccc1)[C@@H]23,0,0,0,0
Cc1ccc(C=NNc2nc3c([nH]2)c(=O)n(C)c(=O)n3C)cc1,0,0,84,0
O=C(N/N=C/c1cccc(OC(=O)c2cccc(Br)c2)c1)c1ccncc1,0,0,0,0
SMILES,PG9 binder,rCAG RNA binder,Exocytosis inh,ABCB6 inh 2
COc1ccc([C@H]2CC(=O)C=C(c3cc4ccccc4c4ccccc34)C2)cc1,0,0,0,0
CC1CN(C(=S)Nc2ccccc2C(F)(F)F)CC(C)O1 (configuration not stated),0,0,0,0
CCOC(=O)c1c(-c2ccc(C)o2)csc1NC(=O)CSc1nnc(C)s1,0,0,96,0
COc1ccc(/C=C2\SC(=O)N(CCCC(=O)Nc3ccc(C(=O)O)cc3)C2=O)cc1OC,0,0,0,0
COc1ccc(Cc2c(-c3ccc(F)cc3)nc3cc(C)c(Br)c(C)n23)c(C)c1,0,0,0,0
Cc1ccc(C(=O)OCC(=O)N(Cc2ccccc2)C(C)C)cc1C,0,0,0,0
CN(C)S(=O)(=O)c1ccc(-c2csc(N/N=C/c3ccco3)n2)cc1,0,0,101.7,0
O=C(Nc1nnc([C@H]2C[C@H](O)[C@@H](CO)O2)s1)c1ccccc1F,0,0,0,0
O=[N+]([O-])CC(=Nc1ccc(Cl)cc1)N/N=C\c1oc(O)c2ccccc12,0,53.2,0,0
CN(CC(=O)NCc1ccccn1)S(=O)(=O)c1cc(Cl)ccc1Cl,0,0,0,0
COc1cc(C(=O)Nc2nc3ccccc3s2)ccc1OCc1c(C)noc1C,11.0,0,0,0
C/C(=N/NC(=O)c1sc(NS(=O)(=O)c2ccc(C)cc2)nc1C)c1sc(N)nc1C,0,47.8,0,0
CCCCCOc1ccc(/C=c2\sc3nc(=O)c(-c4ccccc4)nn3c2=O)cc1OC,0,0,0,0
C/C(=N\NC(=O)c1ccc(Br)cc1)C1C(=O)c2ccccc2C1=O,0,48,0,0
Cc1cc(C)nc(NC(=NCCc2c[nH]c3ccccc23)NC(=O)c2ccco2)n1,0,0,94.6,0
CCOC(=O)c1c(SCCN2CCCCC2)n(-c2ccccc2)c(=S)n(-c2ccccc2)c1=O,0,0,68.9,0
c1ccc(CNC2CC3CCC2C3)cc1 (configuration not stated),0,0,0,0
Cc1ccc(Oc2nc3ccccn3c(=O)c2/C=C(\C#N)C(=O)NC2CCS(=O)(=O)C2)c(C)c1 (configuration not stated),0,0,79,0
Cc1ccc(S(=O)(=O)N2[C@@H](c3ccc(Br)cc3)C(C(=O)O)=CC[C@H]2c2cccc(Cl)c2)cc1,0,0,0,0
Cc1ccc(S(=O)(=O)NN2C(=O)/C(=C/c3cccc(F)c3)SC2=S)cc1,0,75.1,0,0
Cc1ccc(Cc2nc3ccccc3[nH]2)cc1,0,0,0,0
Cc1c(Cl)cccc1-c1ccc(C(=O)N2CCN(c3ccc([N+](=O)[O-])cc3)CC2)o1,0,0,58.4,0
COC[C@H]1CCCN1c1ccc2c(c1)OCCCN(C1CC1)S2(=O)=O,-,0,-,-
CCOC(=O)CSc1nc(N)c(C#N)c(-c2ccc(OCC)cc2)c1C#N,11.5,0,0,0
Cc1ccccc1NC(=O)CSc1nc(N)c(C#N)c(-c2cccs2)c1C#N,72,0,0,0
Nc1[nH]c(C(=O)c2ccccc2)c(-c2ccc3ccccc3c2)c1C(=O)NCc1ccc(F)cc1,0,0,-,-
N#C/C(=C\c1ccc(-c2ccccc2[N+](=O)[O-])o1)C(=O)Nc1nc(-c2cccs2)cs1,0,49.5,0,0
Brc1ccc(-c2nn3c(-c4ccccn4)nnc3s2)o1,0,0,0,0
O=C(Nc1ccc(F)cc1)OC1CC2CC1[C@H]1CCCCN1[C@H]2Cc1ccccc1 (some centres not stated),-,0,-,-
O=C(NCc1ccccc1)[C@@H]1CCCN1C(=O)[C@H]1CCCN1C(=O)c1cc(F)cc(F)c1,0,0,-,-

# Screens from PubChem.
